# Laboratory results from ChEMBL document CHEMBL3988442, “University of Dundee, Small-Polar-MMV Screening Library” (2021).
# For some of these results: Potency and affinity values are given separately.
# Key:
# Parameters in all cases: scale not given: direction of the effect not stated beside the values
# [1] = target: Protein translocase subunit SecA (Escherichia coli (strain K12)) (UniProt P10408); assay: Assay to Identify E. coli SecA ATPase Inhibitors; format: functional; details: 30 µM
# [2] = target: T1, Ubiquitin-activating enzyme e1, putative (Leishmania donovani (strain BPK282A1)) (UniProt E9BSI1); assay: Leishmania donovani Ubiquitin Activating Enzyme (LdE1); format: functional; details: 30 µM
# T1 sequence (whole entry): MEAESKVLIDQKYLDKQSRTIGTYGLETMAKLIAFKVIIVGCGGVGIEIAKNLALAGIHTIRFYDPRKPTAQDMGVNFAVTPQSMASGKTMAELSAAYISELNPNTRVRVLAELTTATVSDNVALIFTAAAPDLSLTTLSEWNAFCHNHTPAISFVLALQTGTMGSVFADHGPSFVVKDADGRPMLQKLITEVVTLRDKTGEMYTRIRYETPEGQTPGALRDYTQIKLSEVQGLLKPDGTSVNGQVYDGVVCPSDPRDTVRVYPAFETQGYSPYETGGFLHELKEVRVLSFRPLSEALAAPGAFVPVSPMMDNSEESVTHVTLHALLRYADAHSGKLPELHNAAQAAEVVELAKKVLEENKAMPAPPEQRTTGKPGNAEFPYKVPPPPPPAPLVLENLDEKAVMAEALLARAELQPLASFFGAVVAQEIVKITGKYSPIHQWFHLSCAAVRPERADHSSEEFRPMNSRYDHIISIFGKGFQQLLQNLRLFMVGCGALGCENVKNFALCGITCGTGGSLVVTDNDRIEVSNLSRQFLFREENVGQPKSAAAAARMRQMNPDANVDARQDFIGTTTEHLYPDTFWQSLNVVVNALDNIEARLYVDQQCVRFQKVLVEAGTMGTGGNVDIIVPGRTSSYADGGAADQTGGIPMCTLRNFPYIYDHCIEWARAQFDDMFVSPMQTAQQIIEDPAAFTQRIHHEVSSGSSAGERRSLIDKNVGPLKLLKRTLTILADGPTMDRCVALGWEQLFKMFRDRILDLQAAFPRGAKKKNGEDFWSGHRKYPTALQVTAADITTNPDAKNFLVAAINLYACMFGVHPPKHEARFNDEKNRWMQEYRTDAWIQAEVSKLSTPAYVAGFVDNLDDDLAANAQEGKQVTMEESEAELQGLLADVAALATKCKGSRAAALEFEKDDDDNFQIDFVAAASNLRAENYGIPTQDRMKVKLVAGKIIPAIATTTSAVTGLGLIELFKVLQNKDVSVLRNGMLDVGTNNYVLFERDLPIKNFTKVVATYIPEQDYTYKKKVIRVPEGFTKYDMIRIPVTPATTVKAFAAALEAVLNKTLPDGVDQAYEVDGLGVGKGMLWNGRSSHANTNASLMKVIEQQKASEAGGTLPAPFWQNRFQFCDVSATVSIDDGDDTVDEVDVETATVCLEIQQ
# [3] = target: AMP-activated protein kinase, AMPK (Homo sapiens) (UniProt P54646+O43741+P54619+Q9UGJ0+Q9Y478+Q13131+Q9UGI9); assay: AMP-dependent Kinase enzyme assay. An in vitro enzyme assay that detects ADP turnover that is directly proportional to AMPK activity. This uses naive AMPK that is activated during the assay with MK-8722; format: functional; details: 30 µM
# [4] = target: Sialic acid-binding Ig-like lectin 9 (Homo sapiens) (UniProt Q9Y336); assay: Hs-Siglec9 ALPHAscreen SOP 20170721; details: 10 µM
# Trypanosoma cruzi = assay: Trypanosoma cruzi phosphomannomutase and mannose-1-phosphate guanylyltransferase assay; format: functional; details: 10 µM
# [5] = target: T2, Arginase-2, mitochondrial (Homo sapiens) (UniProt P78540); assay: in vitro enzyme assay to detect the production of urea directly proportional to the activity of Arginase II; format: functional; details: 33.3 µM; further: in the data most compounds retested in dose-response had high values
# T2 sequence (whole entry): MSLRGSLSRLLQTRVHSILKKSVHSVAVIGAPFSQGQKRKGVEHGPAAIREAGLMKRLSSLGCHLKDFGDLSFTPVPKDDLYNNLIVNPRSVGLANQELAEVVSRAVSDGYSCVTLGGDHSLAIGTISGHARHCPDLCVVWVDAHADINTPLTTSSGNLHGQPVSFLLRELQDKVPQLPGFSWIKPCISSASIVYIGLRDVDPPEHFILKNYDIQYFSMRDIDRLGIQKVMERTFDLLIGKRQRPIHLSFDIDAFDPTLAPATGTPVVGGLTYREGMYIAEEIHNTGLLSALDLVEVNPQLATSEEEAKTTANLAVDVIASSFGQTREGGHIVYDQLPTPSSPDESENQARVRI
# [6] = target: T3, Proteasome subunit beta (Trypanosoma cruzi) (UniProt O96673); assay: Trypanosoma cruzi proteasome chymotrypsin-like activity (TcProtChymo) assay.; further: in the data most compounds retested in dose-response had high values; format: functional; details: 9.37 µM
# T3 sequence (whole entry): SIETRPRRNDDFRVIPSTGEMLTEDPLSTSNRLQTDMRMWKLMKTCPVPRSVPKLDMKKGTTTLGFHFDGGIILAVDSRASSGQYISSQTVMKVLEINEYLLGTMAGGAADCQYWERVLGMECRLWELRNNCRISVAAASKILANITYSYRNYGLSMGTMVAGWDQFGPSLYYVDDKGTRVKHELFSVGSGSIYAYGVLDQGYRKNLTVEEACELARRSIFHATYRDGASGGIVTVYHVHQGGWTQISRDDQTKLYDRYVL
# Homo sapiens = species on record: Homo sapiens; assay: To identify inhibition of the IFN signalling (Jak-Stat) pathway via expression of an eGFP reporter gene under the control of an IFN-stimulated response element (ISRE) containing MxA promoter.; format: functional; details: 30 µM
# [7] = target: T4, Tyrosyl-tRNA synthetase, putative (Trypanosoma cruzi (strain CL Brener)) (UniProt Q4DSP6); assay: Trypanosoma cruzi tyrosyl tRNA synthetase (TcYRS) _High Tyrosine SOP; format: functional; details: 30 µM; further: in the data most compounds retested in dose-response had high values
# T4 sequence (whole entry): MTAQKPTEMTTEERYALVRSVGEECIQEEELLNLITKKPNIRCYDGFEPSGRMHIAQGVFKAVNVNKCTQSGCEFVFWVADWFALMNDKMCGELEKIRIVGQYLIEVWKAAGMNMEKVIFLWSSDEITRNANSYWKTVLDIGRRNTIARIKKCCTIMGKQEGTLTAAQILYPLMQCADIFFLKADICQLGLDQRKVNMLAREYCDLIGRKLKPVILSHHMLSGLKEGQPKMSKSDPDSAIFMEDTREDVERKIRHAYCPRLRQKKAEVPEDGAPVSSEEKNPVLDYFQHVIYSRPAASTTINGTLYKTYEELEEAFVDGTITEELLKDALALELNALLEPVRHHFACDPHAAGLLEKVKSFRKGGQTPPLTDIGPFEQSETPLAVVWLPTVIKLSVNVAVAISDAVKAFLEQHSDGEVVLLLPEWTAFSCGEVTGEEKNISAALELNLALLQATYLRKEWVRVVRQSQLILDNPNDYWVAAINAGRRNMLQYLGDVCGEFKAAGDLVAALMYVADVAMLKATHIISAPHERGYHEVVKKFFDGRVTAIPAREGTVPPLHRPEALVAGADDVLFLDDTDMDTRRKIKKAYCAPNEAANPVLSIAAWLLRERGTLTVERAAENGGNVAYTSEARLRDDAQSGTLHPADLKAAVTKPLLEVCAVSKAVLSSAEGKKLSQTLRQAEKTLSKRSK
# [8] = target: T4, Tyrosyl-tRNA synthetase, putative (Trypanosoma cruzi (strain CL Brener)); assay: Trypanosoma cruzi tyrosyl tRNA synthetase (TcYRS) SOP; format: functional; details: 30 µM
# [9] = target: Chromo domain-containing protein 1 (Saccharomyces cerevisiae (strain ATCC 204508 / S288c) (Baker's yeast)) (UniProt P32657); assay: ScCHD-1 Enzyme Inhibition Assay; format: functional; details: 30 µM; further: in the data most compounds retested in dose-response had high values
# Sequence of Chromo domain-containing protein 1 (Saccharomyces cerevisiae (strain ATCC 204508 / S288c) (Baker's yeast)) (P32657 whole entry, the tested form may be a part): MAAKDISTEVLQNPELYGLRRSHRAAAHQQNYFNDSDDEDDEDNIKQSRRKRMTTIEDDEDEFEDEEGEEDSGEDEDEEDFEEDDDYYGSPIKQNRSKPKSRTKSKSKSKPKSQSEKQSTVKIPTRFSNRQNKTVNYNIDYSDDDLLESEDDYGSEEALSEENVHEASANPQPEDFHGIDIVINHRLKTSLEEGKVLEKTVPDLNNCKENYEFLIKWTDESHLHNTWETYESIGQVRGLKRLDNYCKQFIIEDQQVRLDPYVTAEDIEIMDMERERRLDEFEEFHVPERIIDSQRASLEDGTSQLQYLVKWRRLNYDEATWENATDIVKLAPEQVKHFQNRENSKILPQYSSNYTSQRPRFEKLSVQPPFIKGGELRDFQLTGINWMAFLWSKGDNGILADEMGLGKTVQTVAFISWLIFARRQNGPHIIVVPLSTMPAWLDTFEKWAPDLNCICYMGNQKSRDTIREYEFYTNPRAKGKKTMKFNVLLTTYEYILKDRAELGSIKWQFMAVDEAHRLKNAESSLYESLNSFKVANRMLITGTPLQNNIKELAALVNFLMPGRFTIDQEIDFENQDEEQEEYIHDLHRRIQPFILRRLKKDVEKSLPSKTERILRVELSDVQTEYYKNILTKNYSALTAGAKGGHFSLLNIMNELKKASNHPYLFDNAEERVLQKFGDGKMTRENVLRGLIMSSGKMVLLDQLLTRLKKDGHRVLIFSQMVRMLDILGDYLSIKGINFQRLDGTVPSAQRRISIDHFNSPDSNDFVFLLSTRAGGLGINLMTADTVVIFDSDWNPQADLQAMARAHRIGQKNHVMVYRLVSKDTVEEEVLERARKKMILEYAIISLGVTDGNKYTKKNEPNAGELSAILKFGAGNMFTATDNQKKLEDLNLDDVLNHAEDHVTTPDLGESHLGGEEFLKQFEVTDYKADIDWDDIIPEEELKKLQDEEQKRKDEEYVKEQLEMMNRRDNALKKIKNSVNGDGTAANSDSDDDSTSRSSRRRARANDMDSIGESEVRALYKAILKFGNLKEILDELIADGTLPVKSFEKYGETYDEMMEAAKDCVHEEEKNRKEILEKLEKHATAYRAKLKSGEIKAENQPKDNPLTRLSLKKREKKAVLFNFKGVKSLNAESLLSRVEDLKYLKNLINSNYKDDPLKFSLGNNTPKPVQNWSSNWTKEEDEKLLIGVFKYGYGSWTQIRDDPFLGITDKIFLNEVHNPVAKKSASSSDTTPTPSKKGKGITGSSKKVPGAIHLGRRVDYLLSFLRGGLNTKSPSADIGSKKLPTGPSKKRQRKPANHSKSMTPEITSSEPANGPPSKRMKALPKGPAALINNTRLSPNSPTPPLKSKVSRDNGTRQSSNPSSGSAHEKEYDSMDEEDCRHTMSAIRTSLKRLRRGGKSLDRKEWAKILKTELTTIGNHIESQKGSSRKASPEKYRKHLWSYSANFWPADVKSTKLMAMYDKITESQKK
# Sequence of Protein translocase subunit SecA (Escherichia coli (strain K12)) (P10408 whole entry): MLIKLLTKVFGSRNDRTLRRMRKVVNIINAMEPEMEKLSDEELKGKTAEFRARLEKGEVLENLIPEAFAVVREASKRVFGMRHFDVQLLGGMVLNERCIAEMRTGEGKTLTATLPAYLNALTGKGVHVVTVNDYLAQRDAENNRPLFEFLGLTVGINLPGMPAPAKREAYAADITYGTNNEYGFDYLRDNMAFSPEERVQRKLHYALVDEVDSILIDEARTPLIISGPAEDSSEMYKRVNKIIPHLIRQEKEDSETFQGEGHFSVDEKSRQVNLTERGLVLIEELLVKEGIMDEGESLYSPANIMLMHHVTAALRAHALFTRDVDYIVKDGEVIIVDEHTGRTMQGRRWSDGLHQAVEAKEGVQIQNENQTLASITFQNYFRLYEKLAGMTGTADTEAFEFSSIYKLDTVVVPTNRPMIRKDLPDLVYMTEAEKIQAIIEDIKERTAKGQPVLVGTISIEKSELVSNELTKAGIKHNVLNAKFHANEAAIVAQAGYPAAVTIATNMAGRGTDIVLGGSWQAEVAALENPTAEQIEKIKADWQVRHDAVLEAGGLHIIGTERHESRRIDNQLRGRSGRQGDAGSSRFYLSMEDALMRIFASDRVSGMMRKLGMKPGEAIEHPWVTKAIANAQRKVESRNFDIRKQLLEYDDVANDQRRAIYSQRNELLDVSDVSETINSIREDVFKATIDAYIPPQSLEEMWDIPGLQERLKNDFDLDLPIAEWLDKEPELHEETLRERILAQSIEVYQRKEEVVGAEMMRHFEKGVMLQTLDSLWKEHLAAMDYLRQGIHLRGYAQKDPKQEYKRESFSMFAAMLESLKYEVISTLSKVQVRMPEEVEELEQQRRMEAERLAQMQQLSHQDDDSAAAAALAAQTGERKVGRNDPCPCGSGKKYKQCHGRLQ
# Sequence of Sialic acid-binding Ig-like lectin 9 (Homo sapiens) (Q9Y336 whole entry): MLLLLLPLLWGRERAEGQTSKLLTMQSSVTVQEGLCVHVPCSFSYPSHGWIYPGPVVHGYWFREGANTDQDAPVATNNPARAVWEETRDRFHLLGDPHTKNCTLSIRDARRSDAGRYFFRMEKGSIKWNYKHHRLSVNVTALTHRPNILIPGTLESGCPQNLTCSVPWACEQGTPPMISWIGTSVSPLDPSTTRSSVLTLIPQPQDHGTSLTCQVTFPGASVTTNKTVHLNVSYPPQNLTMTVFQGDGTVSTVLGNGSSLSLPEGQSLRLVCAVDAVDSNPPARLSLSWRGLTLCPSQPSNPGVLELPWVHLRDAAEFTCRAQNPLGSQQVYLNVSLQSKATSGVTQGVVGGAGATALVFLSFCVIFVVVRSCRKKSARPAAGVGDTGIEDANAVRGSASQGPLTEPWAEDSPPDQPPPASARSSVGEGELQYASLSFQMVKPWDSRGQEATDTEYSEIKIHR
SMILES,Percent Effect [1] [%],Percent Effect [2] [%],Percent Effect [3] [%],Percent Effect [4] [%],Percent Effect (Trypanosoma cruzi) [%],Percent Effect [5] [%],Percent Effect [6] [%],Percent Effect (Homo sapiens) [%],Percent Effect [7] [%],Percent Effect [8] [%],Percent Effect [9] [%]
COCCO[C@@H]1C[C@H]2CN(C(=O)c3cnccn3)CCN2C1,-2.84,5.33,-0.698,4.55,-0.965,-39.6,4.79,-8.37,0,-15,-3.81
CCOC(C)c1nc(CN2CCNCC2)cs1 (stereo unspecified),-3,-8.11,-1.11,0.0763,-3.09,-5.24,6.21,14.6,-1.59,-4.88,-3.79
CN(C)CCN(Cc1ccc(Cl)cc1)C(=O)c1cc[nH]n1,-2.91,20.8,3.16,18.6,2.23,3.53,17.9,3.16,7.37,17.9,-5.67
Cc1nccn1CCC1CCCCN1C(=O)c1ccc2[nH]nnc2c1 (stereo unspecified),-2.88,10.7,-0.957,10,2.63,16.7,9.59,7.47,3.83,6.17,-6.44
O=C(NC1CC1)[C@@H]1CCO[C@@H]2CCN(Cc3ccsc3)C[C@H]21,-3.17,-8.11,8.56,0.445,-5.38,3.5,17.5,3.93,0,0,7.56
Cc1cc(C[S+]([O-])CC(=O)NCC(C)C)no1 (stereo unspecified),-4.4,18.2,6.46,-1.61,-2.06,-2.49,0.676,-13.6,7.77,12.2,-5.33
CC(=O)N1CCOC(c2cc(N3CC(O)C3)nc(C)n2)C1 (stereo unspecified),-3.22,5.33,11,-2.94,0.394,2.1,11.2,0.425,5.32,16.7,-2.41
CCC(C)NC(=O)Nc1ccc(CN2CCOC2=O)cc1 (stereo unspecified),-5.29,-6.94,-16.3,-0.797,-5.15,0,12.1,21,-2.1,-5.13,-1.28
CC(C)(C)c1nnc(CN2CCN(CC(O)c3ccccc3)CC2)o1 (stereo unspecified),-4.73,10.1,-1.08,7.24,2.55,0,-6.31,10.4,5.42,16.5,-5.94
CCOCCCNC(=O)c1cc(C)nc(N2CCCC2)n1,-10.2,12,-12.6,7.96,4.91,-11.1,5.36,8.1,1.06,10.3,-14
O=C(NC1CC1)[C@H]1C[C@H]2OCC[C@H]2N(CC2CC2)C1,-4.51,-2.67,3.02,9.5,-3.28,-55.7,0.513,6.42,-4.17,-7.5,4.05
